Measured values taken from ChEMBL document CHEMBL1961873, “Compounds: GSK PKIS; Assays: Nanosyn kinase panel” (2012).

Key:
[1] = target: Ribosomal protein S6 kinase alpha-6 (Homo sapiens) (UniProt Q9UK32); details: at 1 µM;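 also: each value is a mean inhibition of RSK4 from a GSK PKIS panel screen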
[2] = target: T1, Serine/threonine-protein kinase Sgk1 (Homo sapiens) (UniProt O00141); details: at 0.1 µM
T1 sequence (whole entry): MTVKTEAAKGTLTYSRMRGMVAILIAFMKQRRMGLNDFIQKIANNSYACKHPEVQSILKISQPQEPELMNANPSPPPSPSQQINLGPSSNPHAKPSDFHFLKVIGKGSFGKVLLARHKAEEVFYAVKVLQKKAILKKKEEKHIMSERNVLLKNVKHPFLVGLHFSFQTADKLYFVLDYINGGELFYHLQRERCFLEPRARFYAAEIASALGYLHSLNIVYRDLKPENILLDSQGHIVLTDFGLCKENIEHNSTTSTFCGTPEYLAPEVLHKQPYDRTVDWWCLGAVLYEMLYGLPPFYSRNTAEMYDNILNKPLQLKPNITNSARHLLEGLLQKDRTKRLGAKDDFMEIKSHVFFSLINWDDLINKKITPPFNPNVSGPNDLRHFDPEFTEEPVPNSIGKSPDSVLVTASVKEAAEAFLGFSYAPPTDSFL

[3] = target: T1, Serine/threonine-protein kinase Sgk1 (Homo sapiens); details: at 1 µM
[4] = target: T2, Serine/threonine-protein kinase Sgk2 (Homo sapiens) (UniProt Q9HBY8); details: at 0.1 µM
T2 sequence (whole entry): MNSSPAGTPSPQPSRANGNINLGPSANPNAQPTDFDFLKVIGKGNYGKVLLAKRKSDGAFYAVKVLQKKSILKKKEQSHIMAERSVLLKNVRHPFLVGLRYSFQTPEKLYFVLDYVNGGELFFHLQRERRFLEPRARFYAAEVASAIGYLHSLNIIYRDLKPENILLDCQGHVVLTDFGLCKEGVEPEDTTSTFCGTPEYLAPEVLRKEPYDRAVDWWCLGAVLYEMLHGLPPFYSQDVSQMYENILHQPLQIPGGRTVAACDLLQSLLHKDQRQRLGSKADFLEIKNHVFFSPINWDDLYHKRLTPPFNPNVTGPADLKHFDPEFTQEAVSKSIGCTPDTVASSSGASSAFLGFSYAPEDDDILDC

[5] = target: T2, Serine/threonine-protein kinase Sgk2 (Homo sapiens); details: at 1 µM
[6] = target: T3, Serine/threonine-protein kinase Sgk3 (Homo sapiens) (UniProt Q96BR1); details: at 0.1 µM
T3 sequence (whole entry): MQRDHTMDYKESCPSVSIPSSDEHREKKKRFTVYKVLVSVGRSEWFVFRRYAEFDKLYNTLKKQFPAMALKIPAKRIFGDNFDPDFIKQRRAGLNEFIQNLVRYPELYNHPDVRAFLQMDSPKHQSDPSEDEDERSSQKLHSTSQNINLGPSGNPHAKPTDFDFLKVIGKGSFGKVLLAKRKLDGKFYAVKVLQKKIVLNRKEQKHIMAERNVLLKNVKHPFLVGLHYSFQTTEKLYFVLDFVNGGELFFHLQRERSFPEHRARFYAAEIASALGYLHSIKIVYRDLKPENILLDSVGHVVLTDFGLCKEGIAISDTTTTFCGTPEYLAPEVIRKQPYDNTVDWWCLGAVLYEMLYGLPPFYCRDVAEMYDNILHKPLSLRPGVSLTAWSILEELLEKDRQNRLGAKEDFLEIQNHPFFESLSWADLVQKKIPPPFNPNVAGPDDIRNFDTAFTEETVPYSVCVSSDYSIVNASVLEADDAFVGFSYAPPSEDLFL

[7] = target: T3, Serine/threonine-protein kinase Sgk3 (Homo sapiens); details: at 1 µM
[8] = target: 5'-AMP-activated protein kinase catalytic subunit alpha-1 (Homo sapiens) (UniProt Q13131); details: at 0.1 µM
[9] = target: 5'-AMP-activated protein kinase catalytic subunit alpha-1 (Homo sapiens) (UniProt Q13131); details: at 1 µM
[10] = target: 5'-AMP-activated protein kinase catalytic subunit alpha-2 (Homo sapiens) (UniProt P54646); details: at 0.1 µM
[11] = target: 5'-AMP-activated protein kinase catalytic subunit alpha-2 (Homo sapiens) (UniProt P54646); details: at 1 µM
[12] = target: T4, NUAK family SNF1-like kinase 1 (Homo sapiens) (UniProt O60285); details: at 0.1 µM
T4 sequence (whole entry): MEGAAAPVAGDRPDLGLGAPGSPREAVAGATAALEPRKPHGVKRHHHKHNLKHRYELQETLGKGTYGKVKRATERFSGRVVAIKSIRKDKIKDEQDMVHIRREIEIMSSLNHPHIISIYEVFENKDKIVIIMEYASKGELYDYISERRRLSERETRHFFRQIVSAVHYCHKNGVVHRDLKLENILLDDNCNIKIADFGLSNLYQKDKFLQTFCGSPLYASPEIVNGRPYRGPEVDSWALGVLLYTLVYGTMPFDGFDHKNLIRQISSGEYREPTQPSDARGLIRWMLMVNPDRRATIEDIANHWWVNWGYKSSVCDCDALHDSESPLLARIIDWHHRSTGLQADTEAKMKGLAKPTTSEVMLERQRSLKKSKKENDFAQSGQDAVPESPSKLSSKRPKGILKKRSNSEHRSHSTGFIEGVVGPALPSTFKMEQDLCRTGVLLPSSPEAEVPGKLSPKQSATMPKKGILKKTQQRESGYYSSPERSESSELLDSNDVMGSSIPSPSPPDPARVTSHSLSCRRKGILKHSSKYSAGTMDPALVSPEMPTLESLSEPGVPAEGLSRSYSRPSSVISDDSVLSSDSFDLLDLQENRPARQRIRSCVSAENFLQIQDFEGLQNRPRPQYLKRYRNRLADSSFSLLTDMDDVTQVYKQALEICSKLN

[13] = target: T4, NUAK family SNF1-like kinase 1 (Homo sapiens); details: at 1 µM
[14] = target: T5, Serine/threonine-protein kinase BRSK1 (Homo sapiens) (UniProt Q8TDC3); details: at 0.1 µM
T5 sequence (whole entry): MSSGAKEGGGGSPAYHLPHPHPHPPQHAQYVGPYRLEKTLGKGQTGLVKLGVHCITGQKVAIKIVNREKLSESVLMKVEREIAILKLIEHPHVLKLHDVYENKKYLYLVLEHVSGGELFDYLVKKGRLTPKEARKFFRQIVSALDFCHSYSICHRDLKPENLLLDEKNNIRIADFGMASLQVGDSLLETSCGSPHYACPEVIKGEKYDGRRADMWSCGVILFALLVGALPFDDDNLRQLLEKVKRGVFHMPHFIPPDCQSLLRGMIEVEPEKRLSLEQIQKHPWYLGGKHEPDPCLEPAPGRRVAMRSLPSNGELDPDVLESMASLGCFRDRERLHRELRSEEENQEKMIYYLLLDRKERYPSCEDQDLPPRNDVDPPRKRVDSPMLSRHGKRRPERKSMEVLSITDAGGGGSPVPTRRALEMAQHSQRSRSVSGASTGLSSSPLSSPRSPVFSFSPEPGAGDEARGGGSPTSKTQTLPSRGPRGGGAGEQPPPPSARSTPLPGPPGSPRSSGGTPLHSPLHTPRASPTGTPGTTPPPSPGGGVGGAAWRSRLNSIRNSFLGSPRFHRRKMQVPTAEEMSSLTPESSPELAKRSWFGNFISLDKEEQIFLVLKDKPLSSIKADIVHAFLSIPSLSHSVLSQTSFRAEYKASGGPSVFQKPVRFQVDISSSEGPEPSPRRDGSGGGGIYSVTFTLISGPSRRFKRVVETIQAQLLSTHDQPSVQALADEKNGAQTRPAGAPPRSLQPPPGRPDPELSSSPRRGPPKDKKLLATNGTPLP

[15] = target: T5, Serine/threonine-protein kinase BRSK1 (Homo sapiens); details: at 1 µM
[16] = target: T6, Serine/threonine-protein kinase BRSK2 (Homo sapiens) (UniProt Q8IWQ3); details: at 0.1 µM
T6 sequence (whole entry): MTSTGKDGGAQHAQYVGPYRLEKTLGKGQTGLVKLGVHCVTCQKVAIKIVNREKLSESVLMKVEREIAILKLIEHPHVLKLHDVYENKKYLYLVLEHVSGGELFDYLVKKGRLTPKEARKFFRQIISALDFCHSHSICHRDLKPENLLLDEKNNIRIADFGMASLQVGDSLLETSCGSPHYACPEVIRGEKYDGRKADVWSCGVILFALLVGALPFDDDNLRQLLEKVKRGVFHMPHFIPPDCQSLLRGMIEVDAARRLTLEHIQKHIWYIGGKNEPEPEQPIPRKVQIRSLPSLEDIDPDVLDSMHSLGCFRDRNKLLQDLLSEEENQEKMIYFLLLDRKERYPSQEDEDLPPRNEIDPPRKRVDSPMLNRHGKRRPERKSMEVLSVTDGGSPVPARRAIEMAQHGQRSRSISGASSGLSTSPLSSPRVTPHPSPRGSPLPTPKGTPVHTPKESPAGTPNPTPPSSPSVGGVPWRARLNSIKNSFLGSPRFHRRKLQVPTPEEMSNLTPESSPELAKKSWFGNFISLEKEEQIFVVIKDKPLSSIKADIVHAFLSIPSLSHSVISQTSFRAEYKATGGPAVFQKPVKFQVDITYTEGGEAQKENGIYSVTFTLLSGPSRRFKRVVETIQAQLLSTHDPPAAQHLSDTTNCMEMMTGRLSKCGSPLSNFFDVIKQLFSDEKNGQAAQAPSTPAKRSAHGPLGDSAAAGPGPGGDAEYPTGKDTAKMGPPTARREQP

[17] = target: T6, Serine/threonine-protein kinase BRSK2 (Homo sapiens); details: at 1 µM
[18] = target: Calcium/calmodulin-dependent protein kinase type 1D (Homo sapiens) (UniProt Q8IU85); details: at 0.1 µM
[19] = target: Calcium/calmodulin-dependent protein kinase type 1D (Homo sapiens) (UniProt Q8IU85); details: at 1 µM
[20] = target: Calcium/calmodulin-dependent protein kinase type II subunit alpha (Homo sapiens) (UniProt Q9UQM7); details: at 0.1 µM;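 also: reported values are averages (mean inhibition of CAMK2A)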
Sequence of Calcium/calmodulin-dependent protein kinase type II subunit alpha (Homo sapiens) (Q9UQM7 whole entry): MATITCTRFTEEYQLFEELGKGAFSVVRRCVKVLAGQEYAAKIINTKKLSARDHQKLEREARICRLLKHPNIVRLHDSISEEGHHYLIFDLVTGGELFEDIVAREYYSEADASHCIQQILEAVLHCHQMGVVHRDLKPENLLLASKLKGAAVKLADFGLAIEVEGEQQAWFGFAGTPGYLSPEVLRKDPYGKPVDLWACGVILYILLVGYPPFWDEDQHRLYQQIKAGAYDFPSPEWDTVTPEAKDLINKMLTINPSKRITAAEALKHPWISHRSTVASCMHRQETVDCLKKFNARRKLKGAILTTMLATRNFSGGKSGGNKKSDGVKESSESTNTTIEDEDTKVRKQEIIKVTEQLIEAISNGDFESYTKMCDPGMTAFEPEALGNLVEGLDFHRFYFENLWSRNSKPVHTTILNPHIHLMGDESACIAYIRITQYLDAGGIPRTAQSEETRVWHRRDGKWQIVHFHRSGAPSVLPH

Sequence of 5'-AMP-activated protein kinase catalytic subunit alpha-2 (Homo sapiens) (P54646 whole entry, looked up): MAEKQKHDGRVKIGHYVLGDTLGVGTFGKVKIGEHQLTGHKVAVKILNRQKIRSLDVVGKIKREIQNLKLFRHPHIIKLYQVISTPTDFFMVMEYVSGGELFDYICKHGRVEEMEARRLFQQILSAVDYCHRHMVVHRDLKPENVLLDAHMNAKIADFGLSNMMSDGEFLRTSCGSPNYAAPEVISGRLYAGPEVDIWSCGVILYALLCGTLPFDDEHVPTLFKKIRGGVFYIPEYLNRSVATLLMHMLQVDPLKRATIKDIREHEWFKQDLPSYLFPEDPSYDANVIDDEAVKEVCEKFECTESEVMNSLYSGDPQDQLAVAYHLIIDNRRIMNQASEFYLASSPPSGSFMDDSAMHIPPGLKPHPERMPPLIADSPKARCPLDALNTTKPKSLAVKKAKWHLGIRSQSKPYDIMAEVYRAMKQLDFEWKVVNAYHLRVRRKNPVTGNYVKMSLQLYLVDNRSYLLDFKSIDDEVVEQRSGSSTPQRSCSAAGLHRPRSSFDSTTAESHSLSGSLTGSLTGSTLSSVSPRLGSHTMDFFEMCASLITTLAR
Sequence of Calcium/calmodulin-dependent protein kinase type 1D (Homo sapiens) (Q8IU85 whole entry, looked up): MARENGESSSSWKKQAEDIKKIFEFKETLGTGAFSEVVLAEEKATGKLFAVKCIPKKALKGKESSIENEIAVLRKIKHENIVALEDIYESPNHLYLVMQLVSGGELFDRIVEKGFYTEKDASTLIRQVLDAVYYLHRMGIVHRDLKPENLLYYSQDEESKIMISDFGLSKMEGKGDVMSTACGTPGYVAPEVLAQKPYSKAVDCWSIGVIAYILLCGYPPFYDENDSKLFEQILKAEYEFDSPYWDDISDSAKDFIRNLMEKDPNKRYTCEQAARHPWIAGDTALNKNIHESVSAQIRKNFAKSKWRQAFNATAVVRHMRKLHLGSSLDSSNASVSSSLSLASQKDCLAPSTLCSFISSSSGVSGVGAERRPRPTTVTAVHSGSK
Sequence of 5'-AMP-activated protein kinase catalytic subunit alpha-1 (Homo sapiens) (Q13131 whole entry, looked up): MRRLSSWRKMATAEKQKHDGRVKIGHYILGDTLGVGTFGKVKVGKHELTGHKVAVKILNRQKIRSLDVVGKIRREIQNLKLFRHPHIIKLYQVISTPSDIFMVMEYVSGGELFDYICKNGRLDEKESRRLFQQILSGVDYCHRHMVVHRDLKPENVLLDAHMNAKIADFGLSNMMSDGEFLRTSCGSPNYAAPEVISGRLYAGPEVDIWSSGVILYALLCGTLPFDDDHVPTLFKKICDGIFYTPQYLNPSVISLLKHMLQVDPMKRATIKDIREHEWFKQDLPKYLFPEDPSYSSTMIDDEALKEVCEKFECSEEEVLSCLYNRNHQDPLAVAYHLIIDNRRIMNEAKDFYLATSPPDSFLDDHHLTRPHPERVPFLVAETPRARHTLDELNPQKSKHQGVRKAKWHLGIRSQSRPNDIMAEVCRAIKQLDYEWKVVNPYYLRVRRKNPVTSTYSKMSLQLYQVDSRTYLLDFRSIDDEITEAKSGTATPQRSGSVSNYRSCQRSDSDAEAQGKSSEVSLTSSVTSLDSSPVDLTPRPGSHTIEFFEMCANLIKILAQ
Sequence of Ribosomal protein S6 kinase alpha-6 (Homo sapiens) (Q9UK32 whole entry): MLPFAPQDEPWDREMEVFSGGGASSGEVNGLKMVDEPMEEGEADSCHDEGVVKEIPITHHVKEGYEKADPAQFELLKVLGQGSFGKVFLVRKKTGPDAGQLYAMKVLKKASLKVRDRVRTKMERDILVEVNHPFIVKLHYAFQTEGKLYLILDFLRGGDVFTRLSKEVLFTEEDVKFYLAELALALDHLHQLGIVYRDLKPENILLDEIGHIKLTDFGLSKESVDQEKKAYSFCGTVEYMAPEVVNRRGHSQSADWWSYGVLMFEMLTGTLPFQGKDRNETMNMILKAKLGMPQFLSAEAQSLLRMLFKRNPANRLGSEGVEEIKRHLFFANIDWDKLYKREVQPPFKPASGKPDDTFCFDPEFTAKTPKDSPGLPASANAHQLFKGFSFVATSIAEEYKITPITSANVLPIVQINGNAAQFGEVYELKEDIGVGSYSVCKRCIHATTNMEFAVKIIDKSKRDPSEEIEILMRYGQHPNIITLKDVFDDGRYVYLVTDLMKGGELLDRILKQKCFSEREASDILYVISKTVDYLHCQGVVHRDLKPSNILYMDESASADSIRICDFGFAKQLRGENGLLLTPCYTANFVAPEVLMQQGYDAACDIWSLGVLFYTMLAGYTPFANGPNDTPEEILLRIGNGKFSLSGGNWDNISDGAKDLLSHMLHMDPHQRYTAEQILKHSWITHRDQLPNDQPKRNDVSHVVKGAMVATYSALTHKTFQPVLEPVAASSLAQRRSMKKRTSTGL

Row | SMILES | inhibition [1] [%] | inhibition [2] [%] | inhibition [3] [%] | inhibition [4] [%] | inhibition [5] [%] | inhibition [6] [%] | inhibition [7] [%] | inhibition [8] [%] | inhibition [9] [%] | inhibition [10] [%] | inhibition [11] [%] | inhibition [12] [%] | inhibition [13] [%] | inhibition [14] [%] | inhibition [15] [%] | inhibition [16] [%] | inhibition [17] [%] | inhibition [18] [%] | inhibition [19] [%] | inhibition [20] [%]
1 | CCN(CC)Cc1ccc(Nc2nccc(-c3cnn4ncccc34)n2)cc1 | 9.62 | 1.11 | 7.61 | 3.89 | 4.57 | 3.92 | 2.8 | 3.26 | 9.99 | 7.01 | 12.7 | 69 | 84.3 | 3.36 | 3.16 | 2.2 | 10.6 | -0.62 | 4.23 | 2.6
2 | O=C1NC(=O)C(c2cccc(Cl)c2)=C1Nc1ccc(Cl)c(C(=O)O)c1 | 3.09 | 3.35 | 8.21 | 0.84 | 3.07 | 2.77 | 4.64 | 3.69 | 3.89 | -0.69 | -4.09 | -9.56 | 3.08 | -0.75 | 0.27 | 1.73 | 2.47 | -1.22 | -0.07 | 3.4
3 | NC(=O)c1ccc(Oc2nccc(-c3c(-c4ccc(F)cc4)ncn3C3CCNCC3)n2)cc1 | 3.24 | 2.88 | 3.6 | 1.93 | 4.5 | 3.5 | 2.61 | 2.33 | 3.68 | 7.31 | 3.28 | 1.39 | 2.27 | 2.39 | -0.49 | 1.13 | 1.56 | 0.06 | 2.62 | 3.03
4 | O=C(Nc1ccc(Oc2ccc3[nH]c(NC(=O)c4ccccc4)nc3c2)cc1)Nc1cc(C(F)(F)F)ccc1F | 2.72 | 1.68 | 3.96 | 2.66 | 4.13 | 1.78 | 2.24 | 2.87 | 2.98 | 0.79 | 4.55 | 1.15 | 3.05 | 0.18 | 0.16 | 1.2 | 2.83 | -0.03 | 1.95 | 2.8
5 | Cc1ccc(C(=O)NC(C)C)cc1-c1ccc(C(=O)NCC2CC2)cc1 | 0.59 | 0.01 | -0.09 | -3.55 | -7.09 | -5.05 | -2.17 | -1.19 | -1.42 | -0.98 | -5.48 | 3.9 | 3.92 | 1.12 | -1.28 | 0.51 | 1.61 | -1.04 | 0.57 | -4.62
6 | COc1cccc(/C=N/Nc2ncnc3c2cnn3-c2cccc(OC)c2)c1 | 1.54 | 1.88 | 1.38 | 1.32 | 2.15 | 2.71 | 2.43 | 1.52 | 2.74 | 5.39 | 2.83 | 1.95 | 3.7 | 0.47 | -0.97 | 1.04 | 2.41 | -0.14 | 0.89 | 0.99
